Values joined by “and” are separate entries in the source; they are usually repeats but may differ in a detail not shown here. Equal values may be shown once. The campaign covered roughly 350,000 compounds. About 6,000 (1.7%) were called active. Inconclusive results (about 5%) are left out. Cut-off read from the data, not from the text of the source: active = CPE inhibition above about 20% (passing the limit was not always enough); inconclusive = no clear call, values can overlap the other calls; tested in BHK-21 cells. Many of the other results were omitted from the sample, so actives are more common in it than they were. Some structures have more than one record in an assay (separate samples or runs), and their calls can disagree.

A short description of this test: protection of cells from dengue 2 killing – plate reader, single concentration, primary screen (AID 651640).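 Note: 0% = median of neutral control wells and 100% = median of positive control wells.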 The settings on record: DENV2-infected cells, cytopathic effect rescue, at 9.99 µM, stronger effect = higher value. A general note: Protection from cytopathic effect is a common read-out in antiviral testing.
`O=C(C[C@H]1CC[C@H]2[C@@H](COC[C@@H](O)CN2Cc2ccccc2)O1)N[C@@H]1CCN(Cc2ccccc2)C1`: the CPE inhibition was 17.9% (inactive).

Regarding `C[C@@H]1CN([C@H](C)CO)C(=O)c2cc(NC(=O)Nc3ccc(F)cc3)ccc2O[C@@H](C)CCCCO[C@H]1CN(C)Cc1ccc(Cl)c(Cl)c1`, the CPE inhibition was -2.33% (inactive). `C[C@@H]1CCCCO[C@H](CN(C)C(=O)Cc2ccccc2)[C@H](C)CN([C@@H](C)CO)C(=O)c2cc(NS(=O)(=O)c3ccc(F)cc3)ccc2O1`: the CPE inhibition was -10.6% (inactive). Take `Cc1ccc(S(=O)(=O)N(C)C[C@H]2Oc3c(NS(=O)(=O)c4cccs4)cccc3C(=O)N([C@@H](C)CO)C[C@@H]2C)cc1`: the CPE inhibition was -0.283% (inactive). For `O=C(NCc1ccccc1)c1ccc(S(=O)(=O)Nc2cccc(C(F)(F)F)c2)cc1` the value was 2.44% (inactive). With `CCNC(=O)[C@H]1[C@H](CO)[C@H]2Cn3c(cccc3=O)[C@@H]1N2Cc1cc(F)ccc1F`, the CPE inhibition was -7.97% (inactive). Regarding `CN1CCN(C(=O)C[C@H]2CC[C@H]3[C@@H](COC[C@H](O)CN3CC3CCOCC3)O2)CC1`, the CPE inhibition is -5% (inactive). On to `C[C@@H]1CN([C@@H](C)CO)C(=O)c2cccc(NC(=O)c3ccc(-c4nccs4)cc3)c2O[C@H]1CN(C)Cc1ccc(Cl)c(Cl)c1`, for which the CPE inhibition was -8.98% (inactive). With `COc1ccc(NC(=O)N(C)C[C@H]2OCCCC[C@H](C)Oc3ccc(NS(=O)(=O)c4ccc(Cl)cc4)cc3C(=O)N([C@@H](C)CO)C[C@H]2C)cc1` the figure was 12.8% (inactive); with `C[C@H]1CN([C@@H](C)CO)C(=O)c2cc(C3=CCCC3)cnc2O[C@H]1CN(C)Cc1ccccc1C(=O)O`, 10.8% (inactive); with `COc1ccc(NC(=O)Nc2ccc3c(c2)C(=O)N([C@@H](C)CO)C[C@H](C)[C@@H](CN(C)C(=O)Nc2cccc4ccccc24)OCCCC[C@@H](C)O3)cc1`, -3.89% (inactive). With `CCC(=O)N1CC2(C1)CN(Cc1ccccc1Cl)[C@@H](CO)c1[nH]c3cc(OC)ccc3c12`, the CPE inhibition is 1.97% (inactive).

As to `C[C@@H]1CN([C@@H](C)CO)C(=O)c2cccc(NC(=O)C3CCOCC3)c2O[C@H]1CN(C)C(=O)NC1CCCCC1`, the CPE inhibition is -1.68% (inactive).

On to `CO[C@@H]1CN(C)C(=O)c2cc(NC(=O)C3CC3)ccc2OC[C@H](C)N(C(=O)c2ccccc2F)C[C@H]1C`, for which the CPE inhibition is -0.841% (inactive).

In the case of `COc1ccc(NC(=O)CSc2nc(N)c(-c3ccccc3)c(=O)[nH]2)cc1`, the CPE inhibition was 15.2% (inactive). Take `CCCC#Cc1ccc([C@@H]2[C@H](CO)N3CCCCN(S(=O)(=O)c4ccccc4F)C[C@@H]23)cc1`: the CPE inhibition was -29.1% (inactive). Take `C[C@@H]1CCCCO[C@H](CN(C)S(=O)(=O)c2ccc(Cl)cc2)[C@H](C)CN([C@@H](C)CO)C(=O)c2cc(NS(=O)(=O)c3cccs3)ccc2O1`: the CPE inhibition was 63.8% (active).

For `Cc1ccccc1S(=O)(=O)N1[C@H](C#N)[C@H](c2ccccc2)[C@H]1CO`, the CPE inhibition was 9.21% (inactive). For the molecule `Cc1noc(C)c1S(=O)(=O)Nc1ccc2c(c1)C(=O)N([C@H](C)CO)C[C@H](C)[C@H](CN(C)S(C)(=O)=O)OCCCC[C@H](C)O2`, the CPE inhibition is -2.38% (inactive). For `O=S(=O)(c1ccccc1)N1CC[C@@H]2[C@@H](CO)Nc3ccc(C#Cc4cccc(F)c4)cc3[C@@H]21` the value was 1.91% (inactive); for `CN(C)CC(=O)N[C@@H]1CC[C@@H](CCn2cc(C3CC3)nn2)O[C@H]1CO`, 13.8% (inactive). On to `COCC(=O)N1[C@H](CO)[C@H](c2ccccc2C2=CCCCC2)[C@@H]1C#N`, for which the CPE inhibition is 5.95% (inactive).

On to `CN1C[C@@H]2[C@H](c3ccccc31)[C@H](CO)N2C(=O)Nc1ccc(F)cc1`, for which the CPE inhibition is -5.89% (inactive). With `O=C(c1cccnc1)N1CC(=O)N2[C@H](CO)[C@@H](c3ccc(-c4ccc(F)cc4)cc3)[C@@H]2C1`, the CPE inhibition was -0.715% (inactive).

On to `COc1cc2c(=O)n(C)c3ccccc3c2cc1OC`, for which the CPE inhibition was 0.702% (inactive). As to `CN(C)C(=O)c1cccc(-c2ccc(C3[C@H]4CNC[C@@H]3N4C(=O)Nc3ccccc3F)cc2)c1` (stereo partly drawn), the CPE inhibition was 23.3% (active). With `C[C@@H]1CCCCO[C@H](CN(C)Cc2ccc3c(c2)OCO3)[C@H](C)CN([C@@H](C)CO)C(=O)c2cc(NS(=O)(=O)c3cccs3)ccc2O1`, the CPE inhibition is -2.06% (inactive) and 0.641% (inactive).

Regarding `COc1ccc(NC(=O)Nc2ccc3c(c2)C(=O)N([C@@H](C)CO)C[C@@H](C)[C@@H](CN(C)C(=O)CCCN(C)C)OCCCC[C@@H](C)O3)cc1`, the CPE inhibition was -1% (inactive).

For the molecule `O=C(c1ccccc1F)N1C[C@H]2[C@@H](c3ccccc31)[C@@H](CO)N2C(=O)c1ccc(F)cc1`, the CPE inhibition was -13.2% (inactive). With `Cc1cccc(C)c1NC(=O)CNC(=O)c1ccc(N2CCOCC2)c([N+](=O)[O-])c1`, the CPE inhibition was -8.12% (inactive). For `CCCN1C[C@@H](C)[C@@H](OC)CN(C)C(=O)c2cc(NC(=O)c3ccccc3)ccc2OC[C@H]1C` the value was -10.4% (inactive). With `COc1cccc(-c2ccc(C3[C@H]4CNC[C@@H]3N4C(=O)Nc3ccc(F)cc3)cc2)c1` (stereo partly drawn) the figure was -1.4% (inactive) and 18.6% (inactive); with `C[C@@H]1CN([C@@H](C)CO)C(=O)Cc2cc(NC(=O)Cc3ccccc3)ccc2O[C@H]1CN(C)Cc1ccc(C(=O)O)cc1`, -5.69% (inactive).

For `O=S(=O)(NCC[C@H]1CC[C@@H](NS(=O)(=O)c2ccccc2Cl)[C@@H](CO)O1)c1ccc(Cl)cc1`, the CPE inhibition was -9.23% (inactive). `Cc1ccc(CN2CC(N3CCC(Cc4ccccc4)CC3)CS2(=O)=O)cc1` (stereo not drawn): the CPE inhibition was -8.76% (inactive). Regarding `COCC(=O)N(C)C[C@H]1Oc2cc(Br)ccc2S(=O)(=O)N([C@H](C)CO)C[C@H]1C`, the CPE inhibition is 21.7% (inactive) and 31.3% (active).

Take `Cc1cccc(C(=O)NC2CCN(CC(=O)Nc3cccc(Cl)c3)CC2)c1`: the CPE inhibition is 39% (active). For the molecule `COc1ccc(C#Cc2ccc3c(c2)[C@]2(C(=O)N3)[C@H](c3ccccc3OCCO)N3[C@H](c4ccccc4)[C@H](c4ccccc4)OC(=O)[C@H]3[C@@H]2C(=O)N2CCCCCCC2)cc1`, the CPE inhibition is 22.3% (active).

In the case of `CCN1C(=S)N[C@@H](CCc2ccccc2)[C@H](C(=O)OC)[C@H]1C`, the CPE inhibition was 65.7% (active). On to `COc1ccccc1-c1cnc2c(c1)C(=O)N([C@H](C)CO)C[C@@H](C)[C@@H](CN(C)CC1CCCC1)O2`, for which the CPE inhibition is 23.1% (inactive). In the case of `O=C(/C=C(O)/C=C/c1ccc(O)cc1)/C=C/c1ccc(O)cc1`, the CPE inhibition is 61.1% (active). As for `CN1c2ccc(-c3ccc(F)cc3)cc2[C@@H]2[C@@H](CCN2S(=O)(=O)c2ccc(F)cc2)[C@@H]1CO`, the CPE inhibition was -22.1% (inactive). As for `COc1ccc(NC(=O)N[C@@H]2CC[C@H](CCn3cc(-c4ccc(OC)cc4)nn3)O[C@@H]2CO)cc1`, the CPE inhibition was 3.46% (inactive). Regarding `C[C@@H]1CN([C@H](C)CO)C(=O)Cc2cc(NC(=O)Nc3cccc4ccccc34)ccc2O[C@@H]1CN(C)Cc1ccc(C(=O)O)cc1`, the CPE inhibition was -18.4% (inactive). With `C[C@@H]1CN([C@H](C)CO)C(=O)c2cccc(NC(=O)Nc3ccc4c(c3)OCO4)c2O[C@H]1CN(C)S(=O)(=O)c1ccccc1` the figure was -7.78% (inactive); with `O=C(Nc1nnc(-c2ccccc2)o1)c1cc(-c2cccs2)nc2ccccc12`, -13.1% (inactive); with `C[C@@H]1CN([C@@H](C)CO)C(=O)c2cccc(N(C)C)c2O[C@@H]1CN(C)S(C)(=O)=O`, 1.61% (inactive). Regarding `C[C@H](CO)N1C[C@H](C)[C@@H](CN(C)S(=O)(=O)c2ccccc2)Oc2ccc(NC(=O)Nc3ccc(F)cc3)cc2CC1=O`, the CPE inhibition was 13.5% (inactive). For the molecule `O=C(C[C@@H]1C[C@@H]2c3cc(NC(=O)NC4CCCC4)ccc3O[C@@H]2[C@@H](CO)O1)NCc1ccccc1`, the CPE inhibition was -0.285% (inactive). For `CCCNC(=O)N1[C@@H]2CN(C)c3ccccc3[C@@H]2[C@@H]1CO`, the CPE inhibition was -0.141% (inactive).

For the molecule `CCCNC(=O)C[C@H]1C[C@@H]2c3cc(NC(=O)COC)ccc3O[C@@H]2[C@@H](CO)O1`, the CPE inhibition was -2.37% (inactive).

Take `CCC(=O)N1C[C@H](C)[C@H](OC)CN(C)C(=O)c2ccc(NS(C)(=O)=O)cc2OC[C@H]1C`: the CPE inhibition was -1.33% (inactive). With `CO[C@@H]1CN(C)C(=O)c2cc(NC(=O)C3CCCC3)ccc2OC[C@H](C)N(C)C[C@@H]1C` the figure was 4.63% (inactive); with `CC(=O)N1CC2(C1)[C@@H](c1ccccc1)[C@@H](CO)N2C(=O)c1cnccn1`, -5.39% (inactive). For `Cc1cccc(-c2ccc([C@@H]3[C@H](CO)N4CCCCN(Cc5ccncc5)C[C@@H]34)cc2)c1`, the CPE inhibition is -6.55% (inactive).

For `CN1C(=O)c2cc(NC(=O)C3CCCC3)ccc2OC[C@@H]2O[C@@H](CC(=O)NCCc3ccncc3)CC[C@@H]21`, the CPE inhibition was 26.3% (active). Consider `CC(C)(C)OC(=O)C[C@@H]1C/C=C\C[C@H](CC(=O)N[C@@H](CO)Cc2ccccc2)C(=O)N[C@H](Cc2ccccc2)COC1=O`, for which the CPE inhibition is 21.2% (active). `CN(C)CC(=O)N1CC2(C1)[C@H](c1ccccc1)[C@@H](CO)N2C(=O)C1CCCCC1`: the CPE inhibition was -1.45% (inactive).

As to `C[C@@H]1CCCCO[C@@H](CN(C)S(=O)(=O)c2cn(C)cn2)[C@H](C)CN([C@H](C)CO)C(=O)c2cc(NC(=O)NC3CCCCC3)ccc2O1`, the CPE inhibition was 5.41% (inactive). As for `COC(=O)C1[C@H]2SC(C)(C)C(C(=O)OC)N2C(=O)N1Cc1nc2ccccc2s1` (stereo partly drawn), the CPE inhibition was 38.1% (active).

Regarding `COc1ccc([Si](C)(C)[C@@H]2[C@@H](CCO)O[C@]3(C(=O)N(Cc4cccc(N5CCCCC5=O)c4)c4ccccc43)[C@H]2C)cc1`, the CPE inhibition is 3.86% (inactive). For `C[C@H](CO)N1C[C@H](C)[C@H](CN(C)Cc2ccccc2)OCCCC[C@H](C)Oc2ccc(NC(=O)c3ccccc3)cc2C1=O` the value was -7.82% (inactive); for `Cc1ccccc1NC(=O)Cc1nc(COC(=O)CNC(=O)c2ccc(Cl)cc2Cl)cs1`, -7.77% (inactive).
